Compound activity deposited in PubChem by Broad Institute.
Tg IFNy HTS = blocks Toxoplasma gondii growth in the presence of IFN-gamma. Toxoplasma gondii growth in IFN-gamma-treated host cells; active compounds read low. activity change, negative = inhibition, % (no concentration beside the values). actives 3.8% (n = 69,000). AID 1259416; in the data active = activity change below about -70%, passing the limit was not always enough;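 also: host cells are HeLa cells infected with Toxoplasma gondii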
Of the large screens only hits and unclear results are named; the others gave an inactive call; ! = not active in a repeat. This excerpt belongs to a sample that is enriched for hits.

O=C(c1nc(SCc2ccc(Cl)cc2)n2ccccc12)C(F)(F)F	none
CNC(=O)c1cc(Oc2ccc(NC(=O)Nc3ccc(Cl)c(C(F)(F)F)c3)c(F)c2)ccn1	Tg IFNy HTS -81
Cc1cc(C)c2cc(C#N)c(NCCCn3ccnc3)nc2c1	Tg IFNy HTS -101
COCCN(Cc1ccncc1)Cc1cccs1	none
CCCc1c(C(=O)Nc2ccc3ccccc3n2)cnn1-c1ccccc1	none
COc1cc(C(=O)NC(c2ccccc2)c2ccccc2OC)nc(OC)n1 (stereo not drawn)	none
CC[C@@H](C(=O)O)[C@@H]1O[C@@H]([C@@H](C)[C@H](O)[C@H](C)C(=O)[C@H](CC)[C@H]2O[C@]3(C=C[C@@H](O)[C@]4(CC[C@@](C)(C5CC[C@](O)(CC)[C@H](C)O5)O4)O3)[C@H](C)C[C@@H]2C)[C@@H](C)C[C@H]1C (stereo partly drawn)	Tg IFNy HTS -81.4
Cn1c(Nc2ccc(C(F)(F)F)cc2)nc2cc(Oc3ccnc(-c4ncc(C(F)(F)F)[nH]4)c3)ccc21	Tg IFNy HTS -73
COc1cc2ncnc(Nc3ccc(F)c(Cl)c3)c2cc1NC(=O)/C=C/CN1CCCCC1	Tg IFNy HTS -82
O=C(C[C@H]1NCCC[C@@H]1O)Cn1cnc2cc(Br)c(Cl)cc2c1=O	Tg IFNy HTS -80
C=CCOCC1c2nnn(C)c2CCN1Cc1ccc2c(c1)OCO2 (stereo not drawn)	none
Cc1ccc(-c2coc(-c3ccc(NC(=O)Nc4cccc(Br)c4)cc3)n2)cc1	none
CC(C)(C)c1cc(-c2csc(-c3ccc(Cl)cc3)n2)cc(C(C)(C)C)c1O	none
CCc1c(C)nc2cc(-c3cc(C)on3)nn2c1N1CCN(Cc2ccccn2)CC1	Tg IFNy HTS -85
Cc1nn(Cc2nc(-c3ccc(NC(=O)c4cc(F)cc(F)c4)cc3)oc2C)c(C)c1C	none
CC(C)CN1c2ccc(F)cc2[C@@H]2CN(C(=O)c3ccco3)CC[C@H]21	none
C#C[C@]1(O)CC[C@H]2[C@@H]3CCC4=CC(=O)CC[C@@H]4[C@H]3CC[C@@]21C	none
O=C(NCCc1csc(-c2cccc(F)c2)n1)c1cc2ccccc2oc1=O	none
CC(=O)N1CCCCC[C@@H]2[C@@H]1[C@H](c1cccc(F)c1)CN2Cc1cnn(C)c1C	none
COCCN(C)c1ccc2ccc(C(=O)N(C)C)cn12	none
COc1ccc(CC(=O)N2CCC3(CC2)CC(N(C)C)C3)cc1	none
COc1ccc(-c2nc3n(c(=O)c2C#N)CCCS3)cc1	none
COc1cccc(-c2nc(Cn3nnc(C(=O)Nc4cccc(Cl)c4C)c3C)c(C)o2)c1OC	none
CCN1CCC2(CC1)OC(=O)C(C)=C2C(=O)Nc1ccc2c(c1)OCO2	none
COc1cc2ncnc(Nc3cccc(Cl)c3)c2cc1OC	none
CO[C@H]1CN(C)C(=O)c2cc(NS(=O)(=O)c3cccc(Cl)c3)ccc2OC[C@H](C)NC[C@H]1C	Tg IFNy HTS -86
COc1ccc(-c2nccc(C(F)(F)F)n2)cn1	none
COC(=O)Nc1cc(C)n(-c2ccccc2)n1	none
C=CCNc1ccccc1C(=O)NCC1CN(S(C)(=O)=O)CCO1 (stereo not drawn)	none
Cc1cc(C)n(Cc2nc(-c3ccc(NC(=O)c4ccsc4)cc3)oc2C)n1	none
O=S(=O)(NCCc1csc(-c2cccc(F)c2)n1)c1cccs1	none
COc1ccc(Nc2nc(-c3nnc(-c4ccc(C)cc4)o3)nc3ccccc23)cc1Cl	none
Cc1oc(-c2ccc(NC(=O)c3ccc(Br)cc3)cc2)nc1Cn1cccn1	none
O=c1c(C(c2cccnc2)c2c(O)nc3n(c2=O)CCS3)c(O)nc2n1CCS2	none
CCOc1ccc(C(=O)C(C)=O)c(OCC)c1	none
Cc1cccc(C)c1NC(=O)c1nnn(Cc2nc(-c3ccc(Cl)cc3)oc2C)c1C	Tg IFNy HTS -122
O=C(Nc1nnc(SCc2ccccc2)s1)C1COc2ccccc2C1 (stereo not drawn)	Tg IFNy HTS -83
Cc1ccsc1CN(CC(C)C)C(=O)c1ccc2nccn2c1	none
COc1ccc(-c2cccc(-c3noc(C)n3)c2)c(OC)c1OC	Tg IFNy HTS -75
COc1cncc(C(=O)NCc2ccccc2Cl)c1	none
CC1(C(=O)NCc2ccc(F)cc2F)CCN(C(=O)c2ccc(F)cc2)CC1	none
Cc1ccc(CN2CC[C@@]3(C[C@H](NC(=O)c4ccco4)CCO3)C2)cc1	none
CCCNC(=O)c1nc(Nc2ccc(F)cc2)c2ccccc2n1	none
CC(=O)C(Sc1nccc(-c2cccnc2)n1)C(C)=O	none
COc1cc2c(cc1OC)CN(CCc1ccc(NC(=O)c3cccc4c(=O)c5cccc(OC)c5[nH]c34)cc1)CC2	Tg IFNy HTS -84
CCOc1ccc(-c2nc(Cn3nnc(C(=O)Nc4cccc(Cl)c4)c3C)c(C)o2)cc1OC	none
CCN1CCN(C(=O)Cn2nc(C)c(C)c2C)C(Cc2cccc(-c3ccncc3)c2)C1=O (stereo not drawn)	none
COc1ccc2cc(Br)ccc2c1CC#N	Tg IFNy HTS -107.3
CCOCC12CCCOC1CCN(Cc1cccs1)C2 (stereo not drawn)	none
O=C(O)c1ccccc1	none
CCc1ccc(C(=O)N2CCC3(CC2)Nc2cc(OC)ccc2-n2cccc23)cc1	none
COc1ccc(-c2cc(C(=O)NCCc3nc4cc(C)c(C)cc4[nH]3)nn2C)cc1	none
CCCOc1ccc(CNC(=O)c2nnn(Cc3nc(-c4ccc(C)cc4)oc3C)c2C)cc1	none
CCCCC(F)(F)C(=O)CC[C@H]1[C@H](O)CC(=O)[C@@H]1CCCCCCC(=O)O	none
CCN(CC)CCOC(=O)C1(C2CCCCC2)CCCCC1	none
CC(Cc1ccc2c(c1)OCO2)CN1CC2C[C@@H](O)CN2C[C@H]1C (stereo partly drawn)	Tg IFNy HTS -86.2
COCC(=O)N1CCC2(CC1)CN[C@@H](CO)c1c2c2ccc(OC)cc2n1C	none
CO[C@@H]1CN(C)C(=O)c2cc(NS(=O)(=O)c3cn(C)cn3)ccc2OC[C@@H](C)NC[C@@H]1C	none
COCC#Cc1ccc([C@H]2[C@H]3CN(C(=O)c4ccncc4)CC(=O)N3[C@H]2CO)cc1	none
CC1CCN(S(=O)(=O)c2ccc3c(c2)CCC(=O)N3CC(=O)NC(C)C)CC1	none
O=S(=O)(NCCc1csc(-c2ccc(Cl)cc2)n1)c1ccc2c(c1)OCCO2	none
Cc1nc(CCNC(=O)CCNC(=O)c2ccc(F)cc2)nc2c1CCC2	none
CCN(CC)S(=O)(=O)c1ccc2oc3ccc(S(=O)(=O)N(CC)CC)cc3c2c1	none
COC(=O)c1ccc(NC(=O)c2ccccc2SC)cc1	none
CCOC(=O)c1cccc(NC(=O)Nc2ccc(-c3nc(-c4ccc(C)cc4C)co3)cc2)c1	none
OC1=C(O)c2nc3cc(C(F)(F)F)ccc3nc21	none
C[C@@H]1CN([C@H](C)CO)S(=O)(=O)c2ccc(-c3ccc(F)cc3)cc2O[C@H]1CN(C)Cc1ccccc1C(=O)O	none
COc1ccc2c(c1)c(CN(C)Cc1n[nH]c3c1CCCC3)cn2C(C)C	none
CC(Cc1cnccn1)NC(=O)c1cn(C/C=C/c2ccccc2)nn1 (stereo not drawn)	none
Cc1ccc(C(=O)NCCc2sc(-c3cccc(F)c3)nc2C)cc1	none
CN(C)S(=O)(=O)N1CCO[C@H]2[C@@H](OCc3cccnc3)CC[C@H]21	none
CC(Oc1cccc(Br)c1)C(=O)NCc1ccc(-n2cccc2)cc1 (stereo not drawn)	none
Cc1ccc(-c2nc(CCNC(=O)C(=O)Nc3ccccc3F)cs2)cc1	none
Cc1cn([C@@H]2C[C@@H](O)[C@H](CO)O2)c(=O)[nH]c1=O	none
CCOC(=O)C1(CCOc2ccccc2)CCNCC1	none
COc1cc(CCC(=O)N2CCC3(CC2)Nc2cc(F)ccc2-n2cccc23)cc(OC)c1OC	none
CCn1c(C)cc(C)c(C(=O)N2CCOC(c3ccc(Cl)cc3)C2)c1=O (stereo not drawn)	none
COC(=O)[C@@H]1C[C@H](NC(=O)CCN2Cc3ccccc3C2=O)CN1C	none
Cc1nc(-c2ccc(Cl)cc2)sc1-c1csc(-c2ccc(Cl)cc2)n1	none
Cc1oc(-c2cccc(Cl)c2)nc1CN1CCCC(C(=O)NC2CCCCCC2)C1 (stereo not drawn)	none
CO[C@H]1CN(C)C(=O)c2ccc(NC(=O)c3cccc(F)c3)cc2OC[C@@H](C)NC[C@@H]1C	none
